Molecules are shown by their SMILES. Inconclusive results are not listed. Unmarked numbers belong to inactive results. Calls follow the shape of the dose curve; as a rule, active = well fitted activation curve with a large enough effect; inconclusive = small, poorly fitted or top-dose-only effect; inactive = no such curve, though single readings can be large or run the other way.

Chain of Cellular tumor antigen p53 (Homo sapiens) (P04637 whole entry, looked up): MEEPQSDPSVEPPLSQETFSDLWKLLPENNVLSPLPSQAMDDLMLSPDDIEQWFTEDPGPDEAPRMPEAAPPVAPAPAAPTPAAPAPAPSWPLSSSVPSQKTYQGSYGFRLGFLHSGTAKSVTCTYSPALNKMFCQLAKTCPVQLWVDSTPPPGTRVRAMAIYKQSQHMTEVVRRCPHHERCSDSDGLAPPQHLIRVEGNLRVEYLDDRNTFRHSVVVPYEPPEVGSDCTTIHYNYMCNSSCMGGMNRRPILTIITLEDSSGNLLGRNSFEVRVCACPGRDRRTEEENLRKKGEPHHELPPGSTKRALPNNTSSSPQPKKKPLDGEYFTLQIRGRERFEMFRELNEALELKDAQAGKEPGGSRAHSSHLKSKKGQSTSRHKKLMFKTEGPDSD

This test addresses Cellular tumor antigen p53 (Homo sapiens) (UniProt P04637). Briefly: Primary qHTS for small molecule compounds that upregulate eGFP-tagged delta133p53alpha (in N-terminal) cells. (AID 2060322).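 Also: series mostly up to about 56 µM; 0% = DMSO vehicle and 100% = reference activator; nearly all actives have a fitted effect of over 75% in size.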 To be noted: NCI-H358 eGFP-delta133p53alpha fluorescence, 24 h; activation: active compounds read high. The procedure, abridged:
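NCI-H358 cells pre-induced 24 h with 10 ng/ml doxycycline to express N-terminal eGFP-delta133p53alpha, then dosed 24 h at 37C without doxycycline; fixed, Hoechst-stained, GFP intensity by laser scanning cytometry, normalized to DMSO (0%) and 57.5 uM 5-azacytidine (100%).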
For orientation: qHTS replaces the single test concentration by a dilution series.
With `Cc1cccc(C)c1NC(=O)CN1CCCC1`, the activation is 10%.
As for `O=C(CO)[C@@H](O)[C@H](O)[C@@H](O)CO`, the activation was -15.9%.
The value for `CCn1c(=O)c2c(nc(C=Cc3ccc(OC)c(OC)c3)n2C)n(CC)c1=O` was -8.1%.
`CCCCC(C)(C)[C@H](O)C=C[C@H]1[C@H](O)CC(=O)[C@H]1CC=CCCCC(=O)O`: the activation was 1.38%.
For the compound `COc1cc(OC)nc(O[C@H](C(=O)O)C(OC)(c2ccccc2)c2ccccc2)n1`, the activation is -22%.
The value for `O=C1OC(c2ccc(O)cc2)(c2ccc(O)cc2)c2ccccc21` was 10.7%; that for `c1ccc2c(c1)CCc1ccccc1N2` was 10.7%.
The value for `Cc1c(I)c(=O)n(-c2ccccc2)n1C` was -10.7%; that for `CCCCOC(=O)CC(CC(=O)OCCCC)(OC(C)=O)C(=O)OCCCC` was -31.1%; that for `C=CCSCC1Nc2cc(Cl)c(S(N)(=O)=O)cc2S(=O)(=O)N1` (stereo unspecified) was -36.8%.
Take `C=CCn1c(=O)n([C@@H]2O[C@H](CO)[C@@H](O)[C@H]2O)c2nc(N)[nH]c(=O)c21`: the activation was -0.565%.
As to `CCC(=O)c1c(O)cc(O)cc1O`, the activation is -1.67%.
As for `Cc1ncc(CO)c(CN)c1O`, the figure is 16.4%.
As for `O=C(OCC1(COC(=O)c2cccnc2)CCCC(COC(=O)c2cccnc2)(COC(=O)c2cccnc2)C1O)c1cccnc1`, the figure is -11.7%; as for `N#Cc1cc(NC(=O)C(=O)O)c(Cl)c(NC(=O)C(=O)O)c1`, 0.565%; as for `COc1cc(N2CCN(C)CC2)ccc1Nc1nc(N)c(C(=O)c2c(Cl)cccc2Cl)s1`, -2.41%.
